Parameters in all cases: species or system human, MV4-11 + K-562 + COLO205 + SK-N-BE2 + OVCAR-8
In one assay the test system is ADCK1. To be noted: read-out: apparent Kd, n = 1.
A further assay relates to CDK17. The note with it: read-out: apparent Kd, n = 1.
The subject of the next assay is CSNK1E. To be noted: read-out: apparent Kd, compound concentrations: 100 nM and 1000 nM (sheet 'Samples'), n = 1.
A further assay relates to MAPK8. The note with it: read-out: apparent Kd, n = 1.
The test system of another assay is CSNK1A1. To be noted: read-out: apparent Kd, n = 1.
In the next assay the test system is RIOK2. To be noted: read-out: apparent Kd, n = 1.
Another assay relates to MARK2. To be noted: read-out: apparent Kd, n = 1.
In the next assay the test system is ROCK2. The note with it: read-out: apparent Kd, n = 1.
The subject of another assay is BUB1. The note with it: read-out: apparent Kd; compound concentrations:100 nM and 1000 nM (sheet 'Samples'); n = 1.
For another assay, the system named is EPHA2. The note with it: read-out: apparent Kd; compound concentrations:100 nM and 1000 nM (sheet 'Samples'); n = 1.
Another assay relates to PHKG2. To be noted: read-out: apparent Kd, n = 1.
Another assay deals with STK16. To be noted: read-out: apparent Kd, n = 1.
For a further assay, the system named is PRKAA2. To be noted: read-out: apparent Kd; compound concentrations: 100 nM and 1000 nM (sheet 'Samples'), CATDS: 1.2623383108322899E-2; n = 1.
The next assay relates to RPS6KA4. To be noted: read-out: apparent Kd; compound concentrations: 100 nM and 1000 nM (sheet 'Samples'), CATDS: 2.8007008589504299E-2; n = 1.
The subject of a further assay is STK3. To be noted: read-out: apparent Kd; compound concentrations: 100 nM and 1000 nM (sheet 'Samples'), CATDS: 1.6307369361129399E-2; n = 1.
Another assay concerns TNIK. To be noted: read-out: apparent Kd; compound concentrations: 100 nM and 1000 nM (sheet 'Samples'), CATDS: 1.31715083861153E-2; n = 1.
[1] abbreviates: compound concentrations:100 nM and 1000 nM (sheet 'Samples').

Where two headings read alike, the source gives them in different places.

In the case of `CCN(CC)Cc1ccc(Nc2nccc(-c3cnn4ncccc34)n2)cc1` [GW780056X], the potency estimated from few doses is 1.2 µM in the assay on ADCK1 (compound concentrations: 100 nM and 1000 nM (sheet 'Samples'), CATDS: 2.0575256748511801E-2); 1.03 µM with CDK17 (compound concentrations: 100 nM and 1000 nM (sheet 'Samples'), CATDS: 2.15986885679498E-2); 0.0721 µM in the assay on CSNK1E (CATDS: 7.3916034222461E-2); 1.05 µM in the assay on MAPK8 (compound concentrations: 100 nM and 1000 nM (sheet 'Samples'), CATDS: 2.1413758236852699E-2).

Consider `c1cnn2ncc(-c3ccnc(Nc4ccc5c(c4)OCCO5)n3)c2c1` [GW806290X], for which the potency estimated from few doses was 1.82 µM with ADCK1 (compound concentrations: 100 nM and 1000 nM (sheet 'Samples'), CATDS: 2.0516224728304101E-2); 1.62 µM in the assay with CSNK1A1 (compound concentrations: 100 nM and 1000 nM (sheet 'Samples'), CATDS: 2.11429118311642E-2); 1.05 µM in the assay on CSNK1E (CATDS: 2.4076386460309102E-2); 0.532 µM with MAPK8 (compound concentrations: 100 nM and 1000 nM (sheet 'Samples'), CATDS: 3.07479356857355E-2); 0.183 µM in the assay with RIOK2 (compound concentrations: 100 nM and 1000 nM (sheet 'Samples'), CATDS: 4.9537974032322102E-2).

Turning to `CN(c1ccc(NC(=O)NCCN2CCOCC2)cc1)c1ccnc(Nc2ccc(CS(C)(=O)=O)cc2)n1.Cl` [GW830365A], in the assay with ADCK1 (compound concentrations: 100 nM and 1000 nM (sheet 'Samples'), CATDS: 4.75269778892356E-2), the potency estimated from few doses was 1.55 µM.

As to `COC(=O)c1cccc(NC(=O)NC2CCN(c3ccnc(Nc4cc(OC)c(OC)c(OC)c4)n3)C2)c1` (stereo not drawn) [GSK1379767A], the potency estimated from few doses with RIOK2 (compound concentrations: 100 nM and 1000 nM (sheet 'Samples'), CATDS: 9.3299595876540298E-2) was 2.11 µM.

As for `CCn1c(-c2nonc2N)nc2c(C#CC(C)(C)O)nc(O[C@@H](CN)c3ccccc3)cc21.O=C(O)C(F)(F)F` [GSK1007102B], the results for the potency estimated from few doses with ADCK1 (setting [1]), with MARK2 (setting [1]) and in the assay with ROCK2 (setting [1]) were 0.788 µM, 0.173 µM and 1.67 µM, respectively.

Take `CS(=O)(=O)CCn1c(=O)c(Oc2ccc(F)cc2F)cc2cnc(NC3CCOCC3)nc21` [RO5027956-000]: the potency estimated from few doses in the assay on BUB1 was 1.49 µM; in the assay with EPHA2 it was 1.06 µM; in the assay on MAPK8 (setting [1]), 1.13 µM.

Turning to `CN(C)CC(O)COc1ccc(Nc2nccc(-c3cnn4nc(N5CCOCC5)ccc34)n2)cc1` (stereo not drawn) [GW767488X], the potency estimated from few doses in the assay on ADCK1 (setting [1]) is 0.587 µM; with CDK17 (setting [1]) it was 0.2 µM; in the assay with CSNK1A1 (setting [1]) it was 1.25 µM; with MAPK8 (setting [1]), 0.127 µM; in the assay on PHKG2 (setting [1]), 2.25 µM; with RIOK2 (setting [1]) it was 0.206 µM. The potency estimated from few doses was 1.44 µM in the assay on ROCK2 (setting [1]) and 0.0692 µM in the assay on STK16 (setting [1]).

For `CCCc1cc(N2CCCN(C)CC2)nc2sc3c(N)ncnc3c12` [BI00604564], the potency estimated from few doses in the assay with ADCK1 (compound concentrations: 100 nM and 1000 nM (sheet 'Samples'), CATDS: 0.15175006426197701) was 1.55 µM; with RIOK2 (compound concentrations: 100 nM and 1000 nM (sheet 'Samples'), CATDS: 0.19130476647028), 0.959 µM.

As to `Nc1nc(Nc2ccccc2)cc(-c2ccc3c(N)n[nH]c3c2)n1` [GSK2225749A], in the assay with BUB1, the potency estimated from few doses is 1.9 µM.

`COc1cc[nH]c1/C=C1\C(=O)Nc2ccc(F)c(C#CC3(O)CCNCC3)c21.Cl` [RO0282986-001]: the potency estimated from few doses is 1.51 µM in the assay with ADCK1 (compound concentrations: 100 nM and 1000 nM (sheet 'Samples'), CATDS: 9.6711432627754196E-3); 1.66 µM in the assay on CSNK1A1 (compound concentrations: 100 nM and 1000 nM (sheet 'Samples'), CATDS: 9.4699947154489802E-3); 0.801 µM with MAPK8 (compound concentrations: 100 nM and 1000 nM (sheet 'Samples'), CATDS: 1.15534009295916E-2); 0.536 µM with MARK2 (compound concentrations: 100 nM and 1000 nM (sheet 'Samples'), CATDS: 1.32977550051059E-2); 1.05 µM in the assay with PHKG2 (compound concentrations: 100 nM and 1000 nM (sheet 'Samples'), CATDS: 1.06478310552471E-2); 0.618 µM with PRKAA2. The potency estimated from few doses is 0.668 µM in the assay on ROCK2 (compound concentrations: 100 nM and 1000 nM (sheet 'Samples'), CATDS: 1.22765922159753E-2); 0.111 µM in the assay on RPS6KA4; 0.526 µM in the assay on STK16 (compound concentrations: 100 nM and 1000 nM (sheet 'Samples'), CATDS: 1.3388611542508999E-2); 0.326 µM in the assay with STK3; 0.55 µM with TNIK.

The record behind these values is PMC11062922 (Nature Chemical Biology, 2023).
